Results on 23 sequences are retold here after the OligoGym collection.
Note: reference of the scale not given here.

The first assay deals with SLC7A13. Kind of assay: pooled miR-30 sensor sort-seq; sequence = guide strand. The settings on record: shRNA.
TAAATAAACTACAGTCACCAGA: the sensor-assay potency score (higher = more potent) was -0.342.

Consider TAATTGTAAATAGCAAGTCATC, for which the sensor-assay potency score (higher = more potent) was -1.71.

The sequence TTCAGCATCAAAAGCATTCTGA gave a sensor-assay potency score (higher = more potent) of -0.117.

The sequence TAATCCGCTGAGAACTAACAGA had a sensor-assay potency score (higher = more potent) of -0.752.

Consider TTAATAAGCAAAAAACTTGTGC, for which the sensor-assay potency score (higher = more potent) is -0.255.

In turn, TAGTATTGAGCTCCACTGCATG displayed a sensor-assay potency score (higher = more potent) of -1.

For the sequence ATCATTAATAATATAGACCATA, the sensor-assay potency score (higher = more potent) was -1.16.

For the sequence AAATCGTTCTACATTCTCCTTT, the sensor-assay potency score (higher = more potent) is 0.252.

TTATCAGGAACACTACTCCAGT: the sensor-assay potency score (higher = more potent) was -0.614.

ATATAGACCATAATGAACCCGT came in with a sensor-assay potency score (higher = more potent) of -0.357.

In turn, TTAACCTTGATTTGGAATCTGA returned a sensor-assay potency score (higher = more potent) of 0.0155.

For the sequence TATGCCAACACACCTTTGGGGG, the sensor-assay potency score (higher = more potent) is -0.996.

The target in another assay is SLC8A1. Described as above. The settings on record: shRNA.
TTAATCTTCCTTGTCTCTCCGT: the sensor-assay potency score (higher = more potent) amounted to 0.395.

With TTCTCTAGCATGAACCTTCCTG, the sensor-assay potency score (higher = more potent) is -0.164.

TTTATCTGGATGCTTCTGCTTA had a sensor-assay potency score (higher = more potent) of -0.388.

With ATGTTCTCTAGCATGAACCTTC, the sensor-assay potency score (higher = more potent) was -0.822.

TTGTAAAACAGAAGTCTCCTAT showed a sensor-assay potency score (higher = more potent) of 0.149.

In the case of TCTTACAGTAATATGATCCAGT, the sensor-assay potency score (higher = more potent) came to 0.348.

As for TTGTCTTGGTGGTCTCTCCATT, the sensor-assay potency score (higher = more potent) is -0.926.

As for TAAAACTGACAGACAATCCCAA, the sensor-assay potency score (higher = more potent) turned out to be 0.165.

For TAATCTTCCTTGTCTCTCCGTC, the sensor-assay potency score (higher = more potent) is 0.74.

The sequence TTGAACATGATGATGCCCCTGG had a sensor-assay potency score (higher = more potent) of 0.652.

For the sequence TATCACAACAACATTTCCGAAC, the sensor-assay potency score (higher = more potent) is -0.676.
